Source: PubChem BioAssay
Sampled rows, rich in hits. Any-hit rate of the full collection: about 19%.
DT40 TDP1 no CPT: qHTS for Inhibitors of human tyrosyl-DNA phosphodiesterase 1 (TDP1): qHTS in cells in absence of CPT. DT40 Tdp1-/- hTDP1 cells, no CPT, ATP luminescence, 48 h. hit rate 15% among 420,000. Potency, µM (titrated, usually from 46.2 µM), for the others: at the highest dose activity change, negative = growth inhibition, hits mostly inhibitors; note: nearly all actives have a fitted effect of over 55% in size
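Cells were dispensed at 400 per well, compounds added by pin tool, plates incubated ≥48 hr at 37 °C, then CellTiter-Glo added for 30 min at room temperature before luminescence reading. Line: DT40 Tdp1-/- complemented with hTDP1; camptothecin omitted.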
RORg inh: blocks mouse ROR gamma transcriptional activity. P51450. Drosophila S2 Gal4-RORgamma UAS-luciferase reporter, 20 h. Potency, µM (top dose mostly 53.6 µM), inactives show at the top dose activity change, negative = inhibition, hits mostly inhibitors. hit rate 5.4% among 310,000; note: nearly all actives have a fitted effect of over 60% in size
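ROR gamma transcriptional activity was tracked as Gal4-UAS luciferase output in stably transfected Drosophila Schneider cells, with compound added 1 hr before 700 uM copper sulfate induction and a 20 hr ambient-temperature incubation.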
TDP1 block: blocks human tyrosyl-DNA phosphodiesterase 1 | AID 485290 | recombinant TDP1, AlphaScreen DNA substrate cleavage | hit rate 0.28% among 350,000 | Q9NUW8 | Potency, µM (top dose mostly 130 µM), without a hit: at the highest dose activity change, negative = inhibition, hits mostly inhibitors; note: nearly all actives have a fitted effect of over 40% in size
Target sequence (Q9NUW8 whole entry, looked up): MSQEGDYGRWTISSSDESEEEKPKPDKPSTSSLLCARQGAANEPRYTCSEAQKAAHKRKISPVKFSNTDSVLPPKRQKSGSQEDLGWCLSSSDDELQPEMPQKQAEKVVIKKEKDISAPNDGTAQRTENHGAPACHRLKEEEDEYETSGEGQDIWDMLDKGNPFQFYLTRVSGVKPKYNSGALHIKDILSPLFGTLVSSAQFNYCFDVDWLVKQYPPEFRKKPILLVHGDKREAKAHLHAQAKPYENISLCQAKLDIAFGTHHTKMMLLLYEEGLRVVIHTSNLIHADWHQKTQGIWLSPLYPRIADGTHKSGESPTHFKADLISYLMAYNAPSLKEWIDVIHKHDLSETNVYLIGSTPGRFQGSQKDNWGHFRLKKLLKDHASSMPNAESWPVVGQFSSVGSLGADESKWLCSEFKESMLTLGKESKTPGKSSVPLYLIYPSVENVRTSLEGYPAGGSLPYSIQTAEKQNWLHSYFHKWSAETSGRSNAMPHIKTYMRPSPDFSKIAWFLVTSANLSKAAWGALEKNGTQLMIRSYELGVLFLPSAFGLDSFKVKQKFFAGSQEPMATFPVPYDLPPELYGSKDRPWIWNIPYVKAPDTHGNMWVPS
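Steps: enzyme plus compound, 15 min RT; add biotin/phosphotyrosine-FITC oligonucleotide (15 nM final), react 5 min; add donor/acceptor beads (10 ug/ml final), 10 min; read AlphaScreen. Tdp1 at 1 nM final.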
VP16 counter: inhibits Gal4-VP16 luciferase reporter, ROR gamma counter-screen; Drosophila S2 Gal4-VP16 UAS-luciferase, luminescence, 20 h; Potency, µM (doses to about 53.6 µM), for inactives: at the top dose activity, negative = inhibition, hits mostly inhibitors; hit rate 3.5% among 310,000; AID 2546;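 note: Gal4-VP16 expression switched on by copper sulfate through the metallothionein promoter; nearly all actives have a fitted effect of over 50% in size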
TDP1 cell CPT: DT40-hTDP1 cell growth loss with CPT | chicken DT40 Tdp1-/-;hTDP1 cells + 20 nM CPT, ATP luminescence, 48 h | Potency, µM (titrated, usually from 46.2 µM), inactives show at the highest dose activity change, negative = growth inhibition, actives largely listed as inhibitors | hit rate 12% among 420,000 | AID 686979; note: nearly all actives have a fitted effect of over 55% in size
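Cell growth measured by CellTiter-Glo luminescence after a minimum 48 h, 37 C compound exposure with 20 nM CPT in Tdp1-knockout DT40 cells stably expressing hTDP1, seeded 400/well; qHTS titration format.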
Numbers without * were called inactive; [ ] = another dose, or the depositor's remark. Calls come from the whole dose curve; as a rule, active = well fitted curve in the direction sought with a large enough effect; inconclusive = small, poorly fitted or top-dose-only effect, or another doubt; inactive = no such curve, though single readings can be large; an effect the other way counts as inactive or inconclusive. % is set by controls: 0 for no effect and ±100 for the full control effect; potency is the fitted concentration of half-maximal effect.

Results for CC(=O)Nc1cccc(Nc2nc3ccccc3n3c(C)nnc23)c1 ?
DT40 TDP1 no CPT: 2.3µM*; TDP1 block: -1%; TDP1 cell CPT: 2.6µM*

How did COc1ccc(C(=O)N2CCc3ccc(NC(=O)c4ccccn4)cc3C2)cc1F do in these assays?
DT40 TDP1 no CPT: 23µM*; RORg inh: inconclusive; VP16 counter: -11%; TDP1 cell CPT: 21µM*

How did Cn1cc(C(N)=O)c2ccccc21 do in these assays?
DT40 TDP1 no CPT: 19%; RORg inh: -13%; TDP1 block: 5%; VP16 counter: -1%; TDP1 cell CPT: 18%

Results for COc1ccccc1Nc1n[nH]c(=S)s1 ?
DT40 TDP1 no CPT: -4%; RORg inh: 10µM*; TDP1 block: 8%; VP16 counter: 5%; TDP1 cell CPT: 13%

How did C[C@H]1CN=C(Nc2ccccc2)N1CC1CCCCC1 do in these assays?
DT40 TDP1 no CPT: inconclusive; RORg inh: -12%; VP16 counter: -7%; TDP1 cell CPT: inconclusive

What do the screens show for `COc1ccc(NS(=O)(=O)c2cccc(C(=O)N/N=C/c3cn(-c4ccccc4)nc3-c3ccc(OC)cc3)c2)cc1`?
DT40 TDP1 no CPT: -21%; RORg inh: -16%; VP16 counter: -14%; TDP1 cell CPT: inconclusive

Results for CN(C)NC(=S)Nc1cccc(Cl)c1 ?
DT40 TDP1 no CPT: -13%; RORg inh: 2.2µM*; TDP1 block: 5%; VP16 counter: 7.1µM*; TDP1 cell CPT: -4%

What do the screens show for `CCCCCN1C(C(=O)c2ccccc2)=C(NC(=O)c2ccc(OC)cc2)c2ccccc2S1(=O)=O`?
DT40 TDP1 no CPT: 23µM*; TDP1 block: 5%; TDP1 cell CPT: inconclusive

Results for COC(=O)c1ccc(NC(=O)C(=O)NCCc2csc3nc(-c4ccccc4F)nn23)cc1 ?
DT40 TDP1 no CPT: -27%; TDP1 block: 4%; TDP1 cell CPT: -2%

How did COc1ccc(C2c3cc(OC)c(OC)cc3CCN2C(=O)c2ccccc2)cc1OC (configuration not stated) do in these assays?
DT40 TDP1 no CPT: 9.2µM*; RORg inh: 5%; VP16 counter: -5%; TDP1 cell CPT: inconclusive

Results for Cc1nc(NCC2CCCO2)c2nnn(Cc3c(F)cccc3Cl)c2n1 (configuration not stated) ?
DT40 TDP1 no CPT: inconclusive; RORg inh: -5%; TDP1 block: 5%; VP16 counter: 16%; TDP1 cell CPT: -23%

Results for CC1Sc2ccc(S(=O)(=O)NCCc3ccc(S(N)(=O)=O)cc3)cc2NC1=O (configuration not stated) ?
DT40 TDP1 no CPT: -6%; RORg inh: -17%; TDP1 block: 3%; VP16 counter: -7%; TDP1 cell CPT: -27%

What do the screens show for `CC(=O)OCC1=C(C(=O)O)N2C(=O)C(NC(=O)c3ccc(COc4c(C)cccc4Cl)o3)C2SC1` (configuration not stated)?
DT40 TDP1 no CPT: -1%; RORg inh: -23%; TDP1 block: inconclusive; VP16 counter: 4%; TDP1 cell CPT: -3%

How did CC(C)N(Cc1ccccc1)C(=O)c1nc(-c2ccc(Cl)cc2)n2c1CCCCC2 do in these assays?
DT40 TDP1 no CPT: 18µM*; TDP1 block: 11%; TDP1 cell CPT: 9.2µM*

How did Cc1cccc(NC(=O)c2ccc3nc(N4CCOCC4)sc3c2)c1C do in these assays?
DT40 TDP1 no CPT: inconclusive; RORg inh: -12%; VP16 counter: inconclusive; TDP1 cell CPT: inconclusive

Results for Cc1ccc2[nH]c(=O)c(CN(CC3CCCO3)C(=S)Nc3ccccc3)cc2c1 (configuration not stated) ?
DT40 TDP1 no CPT: 15µM*; RORg inh: 20%; TDP1 block: 8%; VP16 counter: -4%; TDP1 cell CPT: 13µM*

How did CCOc1ccc(S(=O)(=O)NCc2csc(C)n2)cc1 do in these assays?
DT40 TDP1 no CPT: -26%; RORg inh: -12%[0.365 µM]; TDP1 block: -1%; TDP1 cell CPT: -27%

What do the screens show for `CCOc1ccc(Sc2cc(C(=O)NCc3ccc(F)cc3)c3ccccc3n2)cc1`?
DT40 TDP1 no CPT: inconclusive; TDP1 block: 8%; TDP1 cell CPT: -27%

How did CCOC(=O)Cc1csc(NC(=O)c2ccc3ccccc3n2)n1 do in these assays?
DT40 TDP1 no CPT: 18µM*; RORg inh: 6.3µM*; TDP1 block: 12%; VP16 counter: inconclusive; TDP1 cell CPT: inconclusive

How did CC1(C(=O)Nc2cccc3cccnc23)CCN1C(=O)Cc1ccc(Cl)cc1Cl (configuration not stated) do in these assays?
DT40 TDP1 no CPT: 21µM*; TDP1 cell CPT: 21µM*

Results for CCc1ccccc1Nc1sc(C(=O)c2ccccc2)c(N)c1S(=O)(=O)c1ccccc1 ?
DT40 TDP1 no CPT: inconclusive; TDP1 block: 5%; TDP1 cell CPT: inconclusive

What do the screens show for `Fc1ccc(CN2CC[C@H]3C=CCc4cccc(c43)C2)cc1`?
DT40 TDP1 no CPT: inconclusive; TDP1 block: 5%; TDP1 cell CPT: inconclusive

What do the screens show for `COCCNC(=O)c1cccc(OC2CCN(Cc3cccc(SC)c3)CC2)c1`?
DT40 TDP1 no CPT: 16µM*; RORg inh: 14%; TDP1 block: 3%; VP16 counter: 0%; TDP1 cell CPT: inconclusive

How did Cc1ccc(C)c(N2CCN(C(=O)C3CCN(c4nc(C)cc(C)n4)CC3)CC2)c1 do in these assays?
DT40 TDP1 no CPT: 12µM*; RORg inh: 11%; TDP1 block: 7%; VP16 counter: 4%; TDP1 cell CPT: 15µM*

Results for CC1(C)CC(=O)C2=C(C1)OC(N)=C(C#N)[C@@H]2c1ccccc1[N+](=O)[O-] ?
DT40 TDP1 no CPT: inconclusive; RORg inh: -2%; TDP1 block: 71µM*; VP16 counter: 8%; TDP1 cell CPT: inconclusive

What do the screens show for `NS(=O)(=O)c1cccc(NC(=O)CSc2nc3ccccc3c(=O)n2CCCN2CCOCC2)c1`?
DT40 TDP1 no CPT: -6%; RORg inh: 32%; TDP1 block: 1%; VP16 counter: -13%; TDP1 cell CPT: 4%

Results for NC(=O)CSc1nnnn1CC(CC(=O)O)c1ccccc1 (configuration not stated) ?
DT40 TDP1 no CPT: 0%; RORg inh: -7%; TDP1 block: 0%; VP16 counter: -17%; TDP1 cell CPT: 2%

What do the screens show for `Cc1ccc(C)c(NC(=O)CN(C)C(=O)c2cccc(S(=O)(=O)N3CCN(Cc4ccccc4)CC3)c2)c1`?
DT40 TDP1 no CPT: 12µM*; RORg inh: inconclusive; TDP1 block: 1%; VP16 counter: -25%; TDP1 cell CPT: 18µM*
